Compound activity (PubChem BioAssay)
Compounds with a hit are over-represented: about 10% of the library has one in this group of screens.
NIH3T3 tox – Cytotoxic Profiling in NIH 3T3 Cell Line of Diverse Libraries Using Quantitative High-Throughput Screening; NIH 3T3 viability, CellTiter-Glo ATP luminescence, 48-72 h; Potency, µM (titrated, usually from 96.7 µM), most hits filed as inhibitors; hit rate 4.3% among 94,000; AID 1345082, 2018; further: nearly all actives have a fitted effect of over 55% in size
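Cytotoxicity is measured as loss of cellular ATP: NIH 3T3 cells (400/well) are exposed to compound for 48 or 72 hr at 37 °C, then CellTiter-Glo luminescence is imaged after 10 min at room temperature.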
GPT2 inhibitor – Primary qHTS assay for inhibitors of Glutamate pyruvate transaminase 2 (GPT2); Alanine aminotransferase 2 (Homo sapiens), Q8TD30; Recombinant GPT2, coupled pyruvate oxidase/HRP Amplex Red fluorescence; Potency, µM (highest dose often 57.7 µM), most hits filed as inhibitors; hit rate 0.25% among 100,000; further: nearly all actives have a fitted effect of over 60% in size
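Inhibition is scored from Amplex Red fluorescence generated when pyruvate oxidase and HRP act on pyruvate released by GPT2. Reactions contain 10ng/uL enzyme, 250uM a-KG and 2mM L-alanine and run 30 min at room temperature.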
Luciferase inh – Firefly luciferase inhibition profiling of diverse chemical library using quantitative high-throughput screening; Luciferin 4-monooxygenase (Photinus pyralis), P08659; Potency, µM (highest dose often 115 µM), hits mostly inhibitors; AID 1347043, 2019; hit rate 2.5% among 76,000; purified P. pyralis luciferase, luminescence, biochemical; further: nearly all actives have a fitted effect of over 65% in size
Target sequence (P08659 whole entry, looked up): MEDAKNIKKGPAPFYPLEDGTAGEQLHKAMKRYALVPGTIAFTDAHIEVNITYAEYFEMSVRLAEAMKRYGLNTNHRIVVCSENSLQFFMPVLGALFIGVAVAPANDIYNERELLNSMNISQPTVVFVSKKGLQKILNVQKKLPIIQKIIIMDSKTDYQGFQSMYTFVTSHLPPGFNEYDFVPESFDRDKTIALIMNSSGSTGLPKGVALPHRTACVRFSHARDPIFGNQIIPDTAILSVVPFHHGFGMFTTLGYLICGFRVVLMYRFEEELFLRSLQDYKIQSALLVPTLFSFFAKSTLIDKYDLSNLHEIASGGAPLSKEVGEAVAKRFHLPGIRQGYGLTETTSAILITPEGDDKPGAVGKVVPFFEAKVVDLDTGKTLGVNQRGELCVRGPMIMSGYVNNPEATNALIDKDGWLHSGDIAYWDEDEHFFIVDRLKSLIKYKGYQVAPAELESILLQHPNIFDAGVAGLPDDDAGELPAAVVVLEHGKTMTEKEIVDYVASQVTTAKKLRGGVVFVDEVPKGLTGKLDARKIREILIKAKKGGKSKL
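Cell-free enzyme assay, 10nM P. pyralis luciferase, luciferin and ATP each at 10uM. Inhibition profiled over a 6-point titration, read as luminescence.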
hNpr1 antagonist – Natriuretic polypeptide receptor (hNpr1) antagonism - Primary qHTS; HEK293 hNpr1 GloSensor cGMP, ANP-stimulated luminescence; hit rate 1.6% among 76,000; Atrial natriuretic peptide receptor 1 (Homo sapiens), P16066; Potency, µM (series often up to 46.3 µM), hits mostly inhibitors; calls by dose curve; further: nearly all actives have a fitted effect of over 60% in size
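Compound pre-incubated 30 min at room temperature on GloSensor-loaded HEK293 cells stably carrying hNpr1 and the pGS-40F cGMP biosensor. Stimulation uses hNppA at 0.1 nM final; luminescence is taken at baseline and 20 min post-agonist.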
HEK cytotox – Cytotoxic Profiling in HEK 293 Cell Line of Diverse Libraries Using Quantitative High-Throughput Screening | hit rate 6.6% among 94,000 | Potency, µM (doses to about 115 µM), usual class: inhibitors | HEK 293 viability, ATP luminescence (CellTiter-Glo), 48-72 h; further: nearly all actives have a fitted effect of over 60% in size
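ATP-coupled CellTiter-Glo luminescence served as viability read-out, recorded 10 min after reagent addition at room temperature. HEK 293 cells, 250 cells/well, had been incubated with pintool-transferred compound for 48 or 72 hr at 37 degree Celsius.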
Hits are given with their value; n = inactive; u = inconclusive; x = no result given; [ ] = another dose, or the depositor's remark. Unless noted, the call rests on the fitted dose curve; in most records, active means well fitted curve in the direction sought with a large enough effect; inconclusive means small, poorly fitted or top-dose-only effect, or another doubt; inactive means no such curve, though single readings can be large; an effect the other way counts as inactive or inconclusive.

SMILES	NIH3T3 tox	GPT2 inhibitor	Luciferase inh	hNpr1 antagonist	HEK cytotox
COc1ccc(-c2noc(Nc3ccc(OC)cc3OC)n2)cc1	n	n	25µM	n	u
CC(C)(C)c1cnc(-c2ccccc2)[nH]1	u	n	x	x	u
Cn1ncc2c(C(=O)NCCCNC(=O)OC(C)(C)C)cc(-c3ccccc3F)nc21	u	x	x	x	45µM
Cc1nc(CN2C(=O)OC3(CCN(Cc4ccc(C(C)C)cc4)CC3)C2(C)c2ccccc2)cs1 (centres undefined)	45µM	n	n	n	u
Cc1oc(C(O)c2ccccc2F)nc1C(=O)Nc1ccc2[nH]ccc2c1 (centres undefined)	u	n	63µM	n	100µM
COc1cccc(CN2CCC3(CC2)c2[nH]c4ccccc4c2CCN3C)c1	22µM	n	n	n	25µM
O=c1c2c(n(Cc3cccnc3)n1CCc1ccccc1)CN(CC1CC1)CC2	39.8µM	n	n	n	n
CCCNC(=O)Cc1csc2nc(C)c(-c3cc(C)n(-c4ccccc4CC)n3)c(=O)n12	n	n	n	n	u
CCOc1ccccc1C1NC(=O)N(CC(=O)Nc2cccc(SC)c2)C2=C1C(=O)OC2 (centres undefined)	u	n	n	n	u
CN(CC(=O)N1CCC(CCOc2ccccc2F)C1)S(=O)(=O)c1ccc2c(c1)oc(=O)n2C (centres undefined)	u	n	n	n	40µM
COCC(=O)NC1CCC12CCN(C(=O)c1ccccn1)CC2 (centres undefined)	n	n	x	x	n
Cc1nn(-c2ccccc2)c2c1C(C(C)C)N(C1CCN(C(=O)c3ccccc3F)CC1)C2=O (centres undefined)	u	x	x	x	45µM
Cc1ccc(Nc2ccnc(N3CCCC(C(=O)N4CCN(c5ncccn5)CC4)C3)n2)cc1 (centres undefined)	u	n	x	x	20µM
COc1cccc(CC(=O)N2CCC3(CC2)OC(=O)N(Cc2ccccc2F)C3(C)c2ccccc2)c1 (centres undefined)	25.1µM	n	n	n	u
COc1ccc(F)cc1-c1cccc(C(=O)NCCNC(=O)c2ccc(Cl)cc2)c1	u	n	x	x	45µM
O=C(C1CC1)N1CCC(c2nn(Cc3ccccc3)c(=O)[nH]2)CC1	n	n	n	n	n
Cc1ccc(C2Cn3nnc(-c4noc(-c5c(F)cccc5F)n4)c3CO2)cc1 (centres undefined)	n	n	n	n	n
COc1ccc(-c2cc(C(=O)Nc3ccc(Cl)cc3)c3cnn(C)c3n2)cc1	n	x	x	x	n
Cc1cc(C)n(CCC(=O)N2CCC(CCOc3ccc(F)cc3)C2)n1 (centres undefined)	n	n	n	u	79µM
O=[N+]([O-])c1cccc(-c2noc([C@@H]3C[C@@H](O)CN3Cc3ncc[nH]3)n2)c1	n	n	n	n	n
Cn1ncc2c(C(=O)NCc3ccc(F)c(F)c3)cc(-c3cccc(F)c3)nc21	u	x	x	x	39.8µM
COc1cccc(-c2cc(C(=O)N3CCC(c4ccccc4)CC3)c3cnn(C)c3n2)c1	u	x	x	x	35µM
CN(C)c1cccc(NC(=O)c2ccc3c(c2)NC(C)(COc2ccccc2)CO3)c1 (centres undefined)	u	n	n	n	u
CC(C)c1ccc(C(=O)N2CCC[C@H]2c2nc(-c3ccccc3)no2)cc1	u	n	n	n	u
Fc1ccccc1CNC[C@H]1Cn2cc(-c3ccccc3)nc2CO1	n	n	63µM	n	u
CN1CCCCCC(O)c2cc(C(=O)N3CCN(Cc4ccccc4)CC3)ccc21 (centres undefined)	u	n	n	n	56µM
O=C(Nc1ccccc1)N1Cc2[nH]cnc2C[C@H]1c1nc(-c2ccc3c(c2)OCO3)no1	u	n	u	n	n
CCCNC(=O)N1CCCCC1c1noc(COc2ccc(F)cc2)n1 (centres undefined)	n	n	n	n	u
COc1ccc(-c2cc(-c3cccc(CO)c3)cn3cncc23)cc1	56µM	n	n	n	79µM
Cn1ncc2c(C(=O)Nc3cccc(Cl)c3)cc(-c3ccc(Cl)nc3)nc21	u	n	x	x	u
